Results taken from PubChem BioAssay AID1159580 (chemical genetic matrix, 2015).
About 2,000 (36%) of roughly 5,500 compounds were called active. Another 18% or so got no clear call; they are omitted. Cut-off read from the data, not from the text of the source: active = normalized growth mostly below about 0.91 (no sharp cut-off); inconclusive = no clear call, values can overlap the other calls; inactive = mostly above about 0.92. The list shows a part of the results.

Assay: chemical genetic growth profiling, strain panel (AID 1159580);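 note: tested at 20 µM; growth read once vehicle control cultures reached saturation at 30 °C; 1 = growth at the plate median or of vehicle wells; lower values mean less growth of the strain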
Conditions: S. cerevisiae deletion strains, growth OD

Measured: normalized growth

CC[C@]1(O)CC2CN(CCc3c([nH]c4ccccc34)[C@@](C(=O)OC)(c3cc4c(cc3OC)N(C)[C@H]3[C@@](O)(C(=O)OC)[C@H](OC(C)=O)[C@]5(CC)C=CCN6CC[C@]43[C@@H]65)C2)C1 (some centres undefined)
inactive: locus YAL021C, strain ccr4, hits give low values 1 | locus YAL026C, strain drs2, hits give low values 0.948 | locus YAL030W, strain snc1, hits give low values 0.985 | locus YBL061C, strain skt5, hits give low values 0.975 | locus YBR009C, strain hhf1, hits give low values 0.941 | locus YBR023C, strain chs3, hits give low values 0.984 | locus YBR171W, strain sec66, hits give low values 0.959 | locus YBR231C, strain swc5, hits give low values 0.982 | locus YBR279W, strain paf1, hits give low values 0.98 | locus YCL011C, strain gbp2, hits give low values 0.983 | locus YCL016C, strain dcc1, hits give low values 1.01 | locus YCL061C, strain MRC1, hits give low values 1.02 | locus YCL069W, strain vba3, hits give low values 0.969 | locus YCR088W, strain abp1, hits give low values 0.974 | locus YDL005C, strain med2, hits give low values 0.972 | locus YDL040C, strain nat1, hits give low values 0.969 | locus YDR001C, strain nth1, hits give low values 0.973 | locus YDR069C, strain doa4, hits give low values 1 | locus YDR137W, strain rgp1, hits give low values 0.979 | locus YDR159W, strain sac3, hits give low values 0.928 | locus YDR195W, strain ref2 0.951 | locus YDR297W, strain sur2, hits give low values 0.975 | locus YDR334W, strain swr1, hits give low values 0.955 | locus YDR335W, strain msn5, hits give low values 0.981 | locus YDR392W, strain spt3, hits give low values 0.859 | locus YEL003W, strain gim4, hits give low values 0.954 | locus YEL037C, strain rad23, hits give low values 0.963 | locus YEL061C, strain CIN8 (second series), hits give low values 0.962 | locus YER015W, strain faa2, hits give low values 0.961 | locus YER016W, strain bim1, hits give low values 0.989 | locus YER111C, strain swi4, hits give low values 0.972 | locus YER155C, strain BEM2 (second series), hits give low values 0.907 | locus YFR010W, strain ubp6, hits give low values 0.948 | locus YGL167C, strain pmr1, hits give low values 0.972 | locus YGL173C, strain kem1, hits give low values 0.976 | locus YGL227W, strain vid30, hits give low values 0.947 | locus YGL240W, strain doc1, hits give low values 0.954 | locus YGL253W, strain hxk2, hits give low values 1.01 | locus YHR013C, strain ard1, hits give low values 0.949 | locus YHR027C, strain rpn1, hits give low values 0.957 | locus YHR030C, strain SLT2, hits give low values 0.991 | locus YHR079C, strain IRE1, hits give low values 0.975 | locus YHR142W, strain chs7, hits give low values 1.02 | locus YJL092W, strain hpr5, hits give low values 0.973 | locus YJL095W, strain BCK1 (second series), hits give low values 0.978 | locus YJL095W, strain BCK1, hits give low values 0.992 | locus YJL115W, strain asf1, hits give low values 0.956 | locus YJL129C, strain trk1, hits give low values 0.986 | locus YJL154C, strain vps35, hits give low values 0.965 | locus YJL164C, strain tpk1, hits give low values 0.956 | locus YJL166W, strain qcr8, hits give low values 0.998 | locus YJL187C, strain SWE1, hits give low values 0.974 | locus YJR066W, strain TOR1, hits give low values 0.965 | locus YKL160W, strain elf1, hits give low values 1.05 | locus YKR026C, strain gcn3, hits give low values 0.975 | locus YKR091W, strain srl3, hits give low values 0.98 | locus YLL001W, strain dnm1, hits give low values 1.05 | locus YLL026W, hits give low values 0.979 | locus YLL041C, strain sdh2, hits give low values 0.964 | locus YLR027C, strain aat2, hits give low values 0.987 | locus YLR113W, strain HOG1, hits give low values 0.955 | locus YLR221C, strain rsa3, hits give low values 1.04 | locus YLR258W, strain gsy2, hits give low values 0.979 | locus YLR262C, strain YPT6 (second series), hits give low values 0.968 | locus YLR320W, strain mms22, hits give low values 1.04 | locus YLR342W, strain FKS1, hits give low values 0.977 | locus YLR357W, strain rsc2, hits give low values 0.974 | locus YLR370C, strain arc18, hits give low values 0.989 | locus YLR384C, strain iki3, hits give low values 0.967 | locus YML120C, strain ndi1, hits give low values 1.01 | locus YMR058W, strain fet3, hits give low values 0.977 | locus YMR125W, strain sto1, hits give low values 1.02 | locus YMR129W, hits give low values 0.967 | locus YMR205C, strain PFK2, hits give low values 1.01 | locus YMR231W, strain pep5, hits give low values 0.966 | locus YNL071W, strain lat1, hits give low values 0.963 | locus YNL183C, strain NPR1, hits give low values 0.928 | locus YNL209W, strain ssb2, hits give low values 0.973 | locus YNL248C, strain rpa49, hits give low values 1.04 | locus YNL322C, strain KRE1 (second series), hits give low values 0.977 | locus YNR049C, strain mso1, hits give low values 0.969 | locus YOR001W, strain rrp6, hits give low values 0.923 | locus YOR070C, strain gyp1, hits give low values 1 | locus YOR080W, strain dia2, hits give low values 0.96 | locus YOR083W, strain WHI5, hits give low values 1.04 | locus YOR106W, strain vam3, hits give low values 1.03 | locus YOR231W, strain MKK1, hits give low values 0.952 | locus YOR265W, strain rbl2, hits give low values 0.987 | locus YOR270C, strain vph1, hits give low values 1.06 | locus YOR290C, strain snf2, hits give low values 1.01 | locus YPL051W, strain arl3, hits give low values 1.01 | locus YPL078C, strain atp4, hits give low values 1.04 | locus YPL106C, strain sse1, hits give low values 0.931 | locus YPL240C, strain hsp82, hits give low values 0.963 | locus YPL256C, strain CLN2, hits give low values 0.942

Nc1ncnc2c1ncn2C1OC2COP(O)(=S)O[C@@H]2[C@@H]1O (some centres undefined)
inactive: locus YAL013W, strain DEP1, hits give low values 1.01 | locus YAL040C, strain CLN3, hits give low values 1.01 | locus YDR150W, strain NUM1, hits give low values 1.02 | locus YDR363W, strain ESC2, hits give low values 0.99 | locus YER002W, strain NOP16, hits give low values 0.989 | locus YGR078C, strain PAC10, hits give low values 1 | locus YJR075W, strain HOC1, hits give low values 0.997 | locus YNL128W, strain TEP1, hits give low values 1.01 | locus YNL153C, strain GIM3, hits give low values 1.03 | locus YNL175C, strain NOP13, hits give low values 1.03 | locus YNL197C, strain WHI3, hits give low values 1.02 | locus YNL224C, strain SQS1, hits give low values 1.02 | locus YOR083W, strain WHI5 (second series), hits give low values 0.997 | locus YPL241C, strain CIN2, hits give low values 1.01
